We go through 9 compounds from PubChem BioAssay (NCATS).

Several values for one entry are separate records, joined by “and”; a condition that tells them apart may be missing. Identical values can stand only once. Values without a mark were called inactive. Inconclusive results are not listed. Activity calls are given as the source filed them. Unless noted, calls come from the whole dose curve; as a rule, active = well fitted curve in the direction sought with a large enough effect; inconclusive = small, poorly fitted or top-dose-only effect, or another doubt; inactive = no such curve, though single readings can be large; an effect the other way counts as inactive or inconclusive. Some results are limits rather than exact numbers.

Assay [1] is described as follows: AP1 Signaling Pathway (AID 357; active = well fitted curve in either direction with a large enough effect, not every such curve was filed as active; note: % is set by controls: 0 for no effect and ±100 for the full control effect). The conditions noted are these: ME-180 (cervical carcinoma) AP-1-bla reporter, EGF-induced, beta-lactamase ratio, 5 h; at 17.2 µM (top of the series) unless noted. In short, it runs like this:
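ME-180 cells with beta-lactamase reporter under AP-1 response element, stimulated with EC50 EGF; compounds tested in titration series, 5 h at 37 °C. CCF4 substrate added 2.5 h at room temperature; 460/530 nm emission ratio gave %activity and AC50.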

The nature of assay [2]: NFAT Signaling Pathway (AID 444; active = well fitted curve in either direction with a large enough effect, not every such curve was filed as active;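 note: carbachol stimulus at about its EC50 of 1 µM final; % is set by controls: 0 for no effect and ±100 for the full control effect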). To be noted: Jurkat NFAT-bla M1, carbachol, beta-lactamase ratio, 5 h; at 17.2 µM (top of the series) unless noted. An outline of the steps: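 Jurkat cells carrying an NFAT-driven β-lactamase reporter and co-transfected muscarinic M1 receptor were treated with compound plus carbachol (1 uM final, an EC50 level) for 5 h at 37 °C. CCF4 loading followed for 1 h at RT; 460/530 nm ratio gave %activity.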

Assay [3] in a line: Stat Signaling Pathway (AID 446; active = well fitted curve in either direction with a large enough effect, not every such curve was filed as active;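 note: ME-180 cervical cancer cells given 40 pM IL-6 alongside compound; SIE-controlled beta-lactamase reporter measured as 460/530 nm FRET emission ratio; % is set by controls: 0 for no effect and ±100 for the full control effect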). In short, it runs like this: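 FRET read-out (405 nm excitation, 460/530 nm emission) of a beta-lactamase reporter under a STAT-inducible element in ME-180 cervical carcinoma cells. Cells with compound receive 40 pM IL-6 for 5 h. Values are normalised to AC90 stimulation and AC90 JAK-inhibitor controls.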
Assay [4] has as its target Glucocorticoid receptor (Homo sapiens) (UniProt P04150). Briefly: GR-GFP Redistribution (AID 450;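 active = compounds whose dose series gives a full or clear partial fitted curve of increased nuclear translocation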; note: potency is the fitted concentration of half-maximal effect). To be noted: U2OS GR-GFP nuclear translocation, laser cytometry, 2 h.
The target is the same in assay [5]. The assay can be described thus: GR-EFC Redistribution (AID 451; calls by dose curve; note: potency is the fitted concentration of half-maximal effect). To be noted: CHO-K1 GR-EFC translocation, beta-gal luminescence, 2 h. In short, it runs like this:
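CHO-K1 cells stably expressing nuclear-localized β-gal enzyme acceptor and GR fused C-terminally to the enzyme donor fragment; ligand-driven nuclear translocation restores β-gal by complementation. Compounds titrated up to 46 uM final, 2 h at 37 °C; luminescence read.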

The target of assay [6] is Mitogen-activated protein kinase 10 (Mus musculus) (UniProt Q61831). The assay can be described thus: JNK3 AlphaScreen Assay (AID 530; active = well fitted curve in either direction with a large enough effect, not every such curve was filed as active;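 note: kinase came from lysate of stimulated human HepG2 cells; signal reports phosphorylation of biotinylated GST-cJun 1-79 at Ser73 with 10 µM ATP; % is set by controls: 0 for no effect and ±100 for the full control effect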). An outline of the steps:
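Phosphorylation of biotinylated GST-cJun(1-79) at Ser73 is measured by AlphaScreen proximity luminescence. Enzyme is JNK3 in HepG2 lysates activated with interleukin-1beta and tumor necrosis factor alpha; ATP is 10 uM final.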

The target of assay [7] is 3',5'-cyclic-AMP phosphodiesterase 4B (Homo sapiens) (UniProt Q07343). Briefly: qHTS Assay for Inhibitors of PDE-IV (AID 607; active = well fitted activation curve with a large enough effect in the main read-out, with a control signal flat, not every such curve was filed as active; note: % of control where 0% means no effect). In short, it runs like this:
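Cell-based read-out of cAMP via a modified cyclic nucleotide-gated channel and membrane potential dye (535/590 nm) in HEK293 cells expressing PDE4 endogenously. Compounds tested up to 22.9 uM final; 100 uM RO 20-1724 reference.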

Assay [8] has as its target Guanine nucleotide-binding protein G(i) subunit alpha-1 (Homo sapiens) (UniProt P63096). Briefly: qHTS Assay for Inhibitors of RGS12 GoLoco Motif Activity (Green Fluorophore) (AID 879).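 Note: 0% = labeled peptide with Gαi1 and full inhibition = labeled peptide alone without protein; negative values mean loss of peptide binding seen as reduced polarization.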 An outline of the steps: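 A drop in FITC polarization marked displacement of the FITC-tagged RGS12 GoLoco peptide (10 nM) from Gαi1 (50 nM). Compounds were incubated 10 min at room temperature in Tris pH 7.5 buffer containing 150 mM NaCl, 0.1 mM GDP and 0.05% NP40; unlabeled peptide titration served as control.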

For assay [9], the target named is Muscarinic acetylcholine receptor M1 (Rattus norvegicus) (UniProt P08482). Briefly: qHTS Assay for Antagonists of Acetylcholine Muscarinic M1 Receptor: Measurement of IP-One Response (AID 944). Note: nearly all actives have a fitted effect of over 75% in size. An outline of the steps:
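Antagonist mode with rat M1 receptor transfected into CHO cells. Compound is added first for 10 min, carbachol at its EC80 follows for 30 min, and lysis reagents then allow TR-FRET detection of accumulated IP1.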

Assay [10] has as its target Pyruvate kinase (Leishmania mexicana) (UniProt Q27686). The assay can be described thus: qHTS Validation Assay for Inhibitors of Leishmania Mexicana Pyruvate Kinase (AID 945).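 Note: 0% = DMSO only neutral control wells.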 An outline of the steps:
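Eight-point qHTS titrations in triplicate, data normalized to DMSO neutral control. Reaction: 0.2 nM LmPYK E451W mutant, 0.5 mM PEP, 0.1 mM ADP, 7 mM MgCl2, pH 7.2, one hour at room temperature; luminescent ATP detection.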

Assay [11] addresses Pyruvate kinase PKM (Homo sapiens) (UniProt P14618). The assay can be described thus: qHTS Assay for Activators of Human Muscle Pyruvate Kinase (AID 954; active = well fitted curve in the direction sought with a large enough effect, not every such curve was filed as active;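 note: 0% = uninhibited enzyme and -100% = no enzyme or full thiadiazolimine inhibition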). In short, it runs like this:
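ATP production by PKM2 detected via luciferase luminescence after 1 h room-temperature reaction (0.1 nM enzyme, PEP at Km 0.5 mM, ADP 0.1 mM, pH 7.2 imidazole buffer). Inhibition scaled to no-enzyme control; activation referenced to 0.3 nM enzyme wells.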

In assay [12] the target is Alpha-galactosidase (Coffea arabica) (UniProt Q42656). Briefly: Counterscreen for Glucocerebrosidase Inhibitors: qHTS Assay for Coffee Bean alpha-Galactosidase at pH 4.5 (AID 957).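 Note: plate controls were enzyme alone for no effect and no enzyme for full effect.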 An outline of the steps:
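Enzyme is added first (2 nM final), then compounds titrated from 0.7 nM to 77 uM, then 80 uM 4-methylumbelliferyl alpha-D-galactopyranoside; after 20 min at room temperature a pH 10 NaOH/glycine stop precedes fluorescence reading at 365/440 nm.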

Assay [13] deals with Alpha-galactosidase A (Homo sapiens) (UniProt P06280). The assay can be described thus: Counterscreen for Glucocerebrosidase Inhibitors: qHTS Assay for Human alpha-Galactosidase at pH 4.5 (AID 992). Note: 0% is about no effect. In short, it runs like this: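 Fluorogenic 1536-well qHTS at pH 4.5 (citrate, Tween-20): 2 nM enzyme, 80 uM 4-MU-alpha-galactoside, 20 min room temperature, NaOH/glycine stop. Titration 0.7 nM to 77 uM, data normalized to no-enzyme and full-activity controls, Hill-fitted AC50.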

Assay [14] deals with alpha-glucosidase (Oryza sativa, rice) (UniProt Q653V4). Briefly: Counterscreen for Glucocerebrosidase Inhibitors: qHTS Assay for Rice alpha-Glucosidase at pH 5.0 (AID 997).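 Note: 0% = full activity with enzyme and -100% = basal without enzyme.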 In short, it runs like this: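 Endpoint fluorogenic assay at pH 5.0: compounds (0.7 nM to 77 uM) titrated against 4 nM rice enzyme and 400 uM 4-MU-alpha-glucoside for 20 min at room temperature; NaOH/glycine stop, read ex 365/em 440 nm, Hill-fitted AC50.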

Assay [15] deals with Alpha-galactosidase (Coffea arabica) (UniProt Q42656). The assay can be described thus: Counterscreen for Glucocerebrosidase Inhibitors: qHTS Assay for Coffee Bean alpha-Galactosidase at pH 5.9 (AID 998).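 Note: plate controls were uninhibited enzyme for no effect and no-enzyme basal signal for full effect.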 In short, it runs like this: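 In 50 mM citric acid pH 5.9 with 0.005% Tween-20, coffee bean enzyme hydrolyses 80 uM 4-MU alpha-D-galactopyranoside over 20 min at RT. Activity is normalized to controls; AC50 comes from Hill-modelled concentration-response data.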

Assay [16] addresses Cytochrome P450 1A2 (Homo sapiens) (UniProt P05177). Briefly: p450-cyp1a2 (AID 410; calls by dose curve; note: potency is the fitted concentration of half-maximal effect;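 for activity change, negative = inhibition: -100% = full effect of reference inhibitor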). An outline of the steps: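 O-Demethylation of luciferin 6' methyl ether by human CYP1A2 is monitored as luciferase luminescence. Substrate sits at Km (100uM); enzyme is 20nM. Values are scaled to 57 uM furafylline as maximal inhibition.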
The target of assay [17] is Cytochrome P450 2C9 (Homo sapiens) (UniProt P11712). The assay can be described thus: qHTS Assay for Inhibitors and Substrates of Cytochrome P450 2C9 (AID 883). Note: nearly all actives have a fitted effect of over 60% in size. Note: potency is the fitted concentration of half-maximal effect. An outline of the steps:
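Human CYP2C9 (10nM) hydroxylated Luciferin-H (100uM, at its KM) to luciferin in 25mM KPO4. Compound was preincubated 10 min at 37C, then NADPH regeneration started a 60 min reaction at 37C. Luminescence was read after detection reagent, normalized to 57uM sulphaphenazole.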

The target of assay [18] is Cytochrome P450 2D6 (Homo sapiens) (UniProt P10635). Briefly: qHTS Assay for Inhibitors and Substrates of Cytochrome P450 2D6 (AID 891). Note: nearly all actives have a fitted effect of over 60% in size. Note: potency is the fitted concentration of half-maximal effect. In short, it runs like this:
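Luminescent read-out of luciferin formed by 5 nM human CYP2D6 demethylating 30 uM Luciferin-ME EGE (Km level) over 60 min at room temperature after NADPH regeneration addition. Data normalized to full inhibition by 1.43 uM quinidine.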

The target of assay [19] is Cytochrome P450 2C19 (Homo sapiens) (UniProt P33261). Briefly: qHTS Assay for Inhibitors and Substrates of Cytochrome P450 2C19 (AID 899). Note: nearly all actives have a fitted effect of over 60% in size. Note: potency is the fitted concentration of half-maximal effect. In short, it runs like this: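 Human CYP2C19 (5nM) with Luciferin-H EGE at 10uM (its KM) in 50mM KPO4 was preincubated with compound for 10 min at 37C. NADPH regeneration started a 60 min 37C reaction. Luciferin was read by luminescence, normalized to 57uM ketoconazole.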

The target in assay [20] is Cytochrome P450 3A4 (Homo sapiens) (UniProt P08684). Briefly: qHTS Assay for Inhibitors and Substrates of Cytochrome P450 3A4 (AID 884). Note: % is set by controls: 0 for no effect and ±100 for the full control effect; nearly all actives have a fitted effect of over 50% in size. In short, it runs like this: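 Luminescent readout of luciferin produced by CYP3A4 (20 nM) dealkylation of Luciferin-PPXE, 25 uM (its KM). NADPH-driven reaction ran 60 min at RT after 10 min compound preincubation; data scaled to 57 uM ketoconazole as 100% inhibition.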

In assay [21] the target is DNA dC->dU-editing enzyme APOBEC-3G (Homo sapiens) (UniProt Q9HC16). Briefly: qHTS for inhibitors of Vif-A3G interactions: Validation (AID 588379). Note: 0% is about no effect. In short, it runs like this: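 Yellow fluorescence (Ex 488, Em 500-530) of Vif-coexpressing HeLa A3G-eYFP cells, scanned by Acumen cytometer, reports blocked A3G degradation. Cells plated at 700/well overnight at 37 deg C before compound addition, then a further overnight compound incubation at 37 deg C.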

Sequence of Cytochrome P450 2C19 (Homo sapiens) (P33261 whole entry, looked up): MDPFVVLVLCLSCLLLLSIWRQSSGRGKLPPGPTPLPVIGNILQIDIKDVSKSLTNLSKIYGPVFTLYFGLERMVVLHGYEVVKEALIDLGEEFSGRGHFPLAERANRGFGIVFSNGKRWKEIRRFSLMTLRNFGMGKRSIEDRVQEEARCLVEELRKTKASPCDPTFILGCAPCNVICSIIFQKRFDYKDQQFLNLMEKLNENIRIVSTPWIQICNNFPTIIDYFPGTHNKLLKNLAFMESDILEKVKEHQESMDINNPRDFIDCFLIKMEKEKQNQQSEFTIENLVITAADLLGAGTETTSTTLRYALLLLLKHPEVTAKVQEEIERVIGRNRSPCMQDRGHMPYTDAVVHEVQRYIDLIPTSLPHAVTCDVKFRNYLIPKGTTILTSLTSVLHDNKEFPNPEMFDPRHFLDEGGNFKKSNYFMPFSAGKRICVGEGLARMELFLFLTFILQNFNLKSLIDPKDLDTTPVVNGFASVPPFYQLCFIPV
Sequence of Cytochrome P450 1A2 (Homo sapiens) (P05177 whole entry, looked up): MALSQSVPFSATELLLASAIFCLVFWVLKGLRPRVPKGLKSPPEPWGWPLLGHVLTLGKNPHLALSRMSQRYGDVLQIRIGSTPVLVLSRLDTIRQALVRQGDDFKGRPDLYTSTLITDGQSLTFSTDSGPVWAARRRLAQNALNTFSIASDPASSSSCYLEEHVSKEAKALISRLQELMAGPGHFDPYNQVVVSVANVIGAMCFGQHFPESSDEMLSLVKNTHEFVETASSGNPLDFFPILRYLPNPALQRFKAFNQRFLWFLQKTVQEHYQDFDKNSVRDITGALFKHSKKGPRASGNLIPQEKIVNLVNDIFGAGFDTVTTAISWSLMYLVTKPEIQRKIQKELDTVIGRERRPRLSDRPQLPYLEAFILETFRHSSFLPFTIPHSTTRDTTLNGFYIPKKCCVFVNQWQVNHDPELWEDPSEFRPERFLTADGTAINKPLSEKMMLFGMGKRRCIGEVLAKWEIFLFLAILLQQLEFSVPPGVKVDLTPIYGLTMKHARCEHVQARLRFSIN
Sequence of Cytochrome P450 2C9 (Homo sapiens) (P11712 whole entry, looked up): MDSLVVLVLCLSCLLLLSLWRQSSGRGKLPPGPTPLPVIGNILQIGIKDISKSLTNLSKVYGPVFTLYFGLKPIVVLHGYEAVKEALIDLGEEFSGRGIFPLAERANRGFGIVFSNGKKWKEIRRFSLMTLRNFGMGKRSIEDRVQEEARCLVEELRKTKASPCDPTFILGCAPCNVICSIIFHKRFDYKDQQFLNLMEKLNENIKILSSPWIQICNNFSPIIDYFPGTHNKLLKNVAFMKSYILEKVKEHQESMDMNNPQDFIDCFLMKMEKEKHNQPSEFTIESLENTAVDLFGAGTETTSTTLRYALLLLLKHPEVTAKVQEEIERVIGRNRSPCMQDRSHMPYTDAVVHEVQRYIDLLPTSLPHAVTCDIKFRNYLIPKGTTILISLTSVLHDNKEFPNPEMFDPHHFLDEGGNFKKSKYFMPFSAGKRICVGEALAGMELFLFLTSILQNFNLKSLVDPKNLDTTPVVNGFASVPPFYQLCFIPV
Sequence of 3',5'-cyclic-AMP phosphodiesterase 4B (Homo sapiens) (Q07343 whole entry, looked up): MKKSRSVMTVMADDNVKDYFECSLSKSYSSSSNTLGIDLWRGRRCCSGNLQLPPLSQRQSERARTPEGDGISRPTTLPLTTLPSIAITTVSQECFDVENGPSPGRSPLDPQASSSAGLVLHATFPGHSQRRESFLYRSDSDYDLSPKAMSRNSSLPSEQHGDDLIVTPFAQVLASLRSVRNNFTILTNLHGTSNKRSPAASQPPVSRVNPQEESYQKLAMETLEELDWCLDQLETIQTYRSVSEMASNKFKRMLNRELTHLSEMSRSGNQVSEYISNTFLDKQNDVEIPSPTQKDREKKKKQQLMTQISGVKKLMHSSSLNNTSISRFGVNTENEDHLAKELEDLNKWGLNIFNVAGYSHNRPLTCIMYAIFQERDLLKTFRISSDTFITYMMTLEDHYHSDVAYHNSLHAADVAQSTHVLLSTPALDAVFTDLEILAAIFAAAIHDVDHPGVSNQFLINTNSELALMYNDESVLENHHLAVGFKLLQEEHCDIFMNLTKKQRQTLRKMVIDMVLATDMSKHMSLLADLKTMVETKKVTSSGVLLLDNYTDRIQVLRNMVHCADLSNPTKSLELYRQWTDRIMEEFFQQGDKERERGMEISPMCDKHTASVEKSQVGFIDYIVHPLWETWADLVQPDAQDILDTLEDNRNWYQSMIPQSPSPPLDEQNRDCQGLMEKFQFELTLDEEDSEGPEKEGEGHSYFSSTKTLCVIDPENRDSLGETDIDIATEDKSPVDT
Sequence of Glucocorticoid receptor (Homo sapiens) (P04150 whole entry, looked up): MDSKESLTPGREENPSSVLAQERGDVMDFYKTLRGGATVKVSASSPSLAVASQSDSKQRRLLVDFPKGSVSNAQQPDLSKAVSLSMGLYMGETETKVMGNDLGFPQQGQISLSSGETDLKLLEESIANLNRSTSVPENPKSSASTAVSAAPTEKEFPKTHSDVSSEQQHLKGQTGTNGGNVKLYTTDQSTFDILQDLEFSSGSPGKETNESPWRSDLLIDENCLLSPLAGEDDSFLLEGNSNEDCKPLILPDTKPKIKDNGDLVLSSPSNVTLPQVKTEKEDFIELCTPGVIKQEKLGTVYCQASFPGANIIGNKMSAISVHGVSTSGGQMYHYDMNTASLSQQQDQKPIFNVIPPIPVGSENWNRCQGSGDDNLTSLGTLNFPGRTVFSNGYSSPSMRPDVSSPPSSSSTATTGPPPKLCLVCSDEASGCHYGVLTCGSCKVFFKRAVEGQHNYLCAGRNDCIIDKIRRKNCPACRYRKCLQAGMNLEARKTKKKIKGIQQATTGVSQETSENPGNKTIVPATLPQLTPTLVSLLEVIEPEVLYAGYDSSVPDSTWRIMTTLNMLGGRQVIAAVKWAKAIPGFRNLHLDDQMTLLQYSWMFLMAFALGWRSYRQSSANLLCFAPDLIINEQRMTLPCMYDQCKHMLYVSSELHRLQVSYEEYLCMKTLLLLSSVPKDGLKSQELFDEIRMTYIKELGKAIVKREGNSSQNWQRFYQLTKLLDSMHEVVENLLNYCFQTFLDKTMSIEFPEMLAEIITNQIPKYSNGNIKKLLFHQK
Sequence of Cytochrome P450 2D6 (Homo sapiens) (P10635 whole entry, looked up): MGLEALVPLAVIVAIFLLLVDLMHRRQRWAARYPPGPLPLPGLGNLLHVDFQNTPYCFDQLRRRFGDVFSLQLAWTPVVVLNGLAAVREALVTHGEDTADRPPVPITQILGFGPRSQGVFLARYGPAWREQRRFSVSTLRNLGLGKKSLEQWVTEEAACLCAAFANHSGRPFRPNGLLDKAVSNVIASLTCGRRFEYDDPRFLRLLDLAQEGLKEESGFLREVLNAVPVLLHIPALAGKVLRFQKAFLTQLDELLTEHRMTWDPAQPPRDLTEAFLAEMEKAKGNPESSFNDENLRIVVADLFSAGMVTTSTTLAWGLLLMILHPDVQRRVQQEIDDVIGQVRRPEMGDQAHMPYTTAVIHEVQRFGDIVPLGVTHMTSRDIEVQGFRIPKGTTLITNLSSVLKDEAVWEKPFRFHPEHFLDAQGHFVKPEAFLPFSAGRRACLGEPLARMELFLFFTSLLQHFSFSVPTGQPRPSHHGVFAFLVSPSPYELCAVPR
Sequence of Alpha-galactosidase (Coffea arabica) (Q42656 whole entry, looked up): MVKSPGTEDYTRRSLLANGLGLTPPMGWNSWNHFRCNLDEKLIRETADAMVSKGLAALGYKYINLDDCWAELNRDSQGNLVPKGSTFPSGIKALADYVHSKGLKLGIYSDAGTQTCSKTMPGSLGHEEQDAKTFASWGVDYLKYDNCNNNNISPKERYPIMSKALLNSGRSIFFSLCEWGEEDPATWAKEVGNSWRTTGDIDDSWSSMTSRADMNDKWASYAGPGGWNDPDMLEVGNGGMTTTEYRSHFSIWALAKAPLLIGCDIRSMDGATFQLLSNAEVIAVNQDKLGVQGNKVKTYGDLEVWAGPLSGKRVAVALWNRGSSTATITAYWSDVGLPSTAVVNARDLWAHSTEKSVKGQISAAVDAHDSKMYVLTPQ
Sequence of Guanine nucleotide-binding protein G(i) subunit alpha-1 (Homo sapiens) (P63096 whole entry, looked up): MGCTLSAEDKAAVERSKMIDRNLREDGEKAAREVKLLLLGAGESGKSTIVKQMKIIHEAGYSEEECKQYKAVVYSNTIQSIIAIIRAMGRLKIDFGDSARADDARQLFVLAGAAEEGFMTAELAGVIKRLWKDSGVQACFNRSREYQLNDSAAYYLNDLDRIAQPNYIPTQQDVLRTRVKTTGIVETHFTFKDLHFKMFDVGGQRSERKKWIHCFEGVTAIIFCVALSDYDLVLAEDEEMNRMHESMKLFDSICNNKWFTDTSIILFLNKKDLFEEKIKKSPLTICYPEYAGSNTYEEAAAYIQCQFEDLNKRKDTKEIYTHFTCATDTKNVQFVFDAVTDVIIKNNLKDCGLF
Sequence of Pyruvate kinase (Leishmania mexicana) (Q27686 2-499 E452W): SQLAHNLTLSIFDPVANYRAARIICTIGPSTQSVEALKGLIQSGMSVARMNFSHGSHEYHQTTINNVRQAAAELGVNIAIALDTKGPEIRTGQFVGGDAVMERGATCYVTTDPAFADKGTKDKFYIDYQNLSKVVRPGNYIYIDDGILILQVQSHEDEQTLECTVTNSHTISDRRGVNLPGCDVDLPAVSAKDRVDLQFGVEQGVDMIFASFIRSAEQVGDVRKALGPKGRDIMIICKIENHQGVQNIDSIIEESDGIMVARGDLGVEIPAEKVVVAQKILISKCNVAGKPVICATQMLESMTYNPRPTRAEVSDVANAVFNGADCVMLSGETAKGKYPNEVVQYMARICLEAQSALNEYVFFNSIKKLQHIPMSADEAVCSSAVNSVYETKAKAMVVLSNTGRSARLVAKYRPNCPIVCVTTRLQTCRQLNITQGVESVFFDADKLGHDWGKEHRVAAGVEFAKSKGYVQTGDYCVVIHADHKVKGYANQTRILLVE

As for `CC(C)(O)[C@H]1[C@H]2OC(=O)[C@@H]1[C@]1(O)C[C@H]3O[C@]34C(=O)O[C@H]2[C@]14C` (tested in a mixture with another compound), the activity change, negative = inhibition in [1] was 5.02% [at 38 µM]; in [2], -0.245% [at 38 µM]. The compound was classed as inactive in [3], in assay [6], in [7], in assay [11], in assay [12] and in [13]. The result in assay [14] and in assay [15] was inactive. Also, the Potency in [4] and in [5] was above 46 µM in each case. Further, the Potency result in [8], in assay [9] and in assay [10] was “inactive” throughout.
For `CCOC(C(=O)OCC(O)CN(CC)CC)(c1ccccc1)c1ccccc1` (stereo not given), the activity change, negative = inhibition in assay [1] was 4.62%. Also, the compound was classed as inactive in assay [3]. The Potency in assay [4] is above 20.6 µM.
With `CC(C)(C)[C@@]1(O)C[C@@H]2OC(=O)C[C@@]23C(=O)O[C@H]2OC(=O)[C@@H](O)[C@]231`, the Potency entry in [16], in assay [17], in [18] and in [19] was “inactive” in each case. The Potency in assay [4] and in assay [5] was above 46 µM in each case. The outcome in assay [6] and in [7] was inactive.
As to `CN1CCc2cc3c(cc2[C@@H]1[C@H]1OC(=O)c2c1ccc1c2OCO1)OCO3`, the Potency was 15.8 µM (active) and 12.6 µM (active) in [16]; above 46 µM in assay [4]; above 46 µM in [5]; 3.98 µM (active) in assay [17]; 15.8 µM (active) in assay [18]; 100 nM (active) and 15.8 nM (active) in assay [19]. Further, the result in assay [6] and in assay [7] was inactive.
Turning to `C[C@@H](CO)NC(=O)[C@H]1C=C2c3cccc4[nH]cc(c34)C[C@H]2N(C)C1`, the Potency in assay [16] was 31.6 µM (active); in assay [4], above 46 µM; in assay [5], above 46 µM; in [18], 12.6 µM (active). The compound was classed as inactive in [6] and in assay [7]. In addition, the Potency entry in [17] and in [19] was “inactive” each time.
With `C=C1C/C(=C\C)C(=O)O[C@@H]2CCN3CC=C(COC(=O)[C@]1(C)O)[C@H]23`, the Potency result in assay [16], in [17], in assay [18] and in assay [19] was “inactive” throughout. Besides, the Potency in [4] and in assay [5] was above 46 µM throughout. Moreover, the call in assay [6] and in assay [7] was inactive.
Turning to `CCOc1ccccc1-n1c(O)c(C=Nc2c(C)n(C)n(-c3ccccc3)c2=O)c(=O)[nH]c1=O`, the activity change, negative = inhibition in assay [1] was -0.373%. Moreover, the outcome in assay [3] was inactive. In addition, the Potency in assay [4] is above 20.6 µM.
`CO[C@@H](C)[C@](O)(C(=O)OC1=CCN2CC[C@H](O)[C@H]12)C(C)C`: the Potency entry in [16], in assay [17], in assay [18] and in assay [19] was “inactive” throughout. The Potency in assay [4] and in assay [5] was above 46 µM throughout. Besides, the compound was called inactive in assay [6] and in assay [7].
In the case of `CC[C@]1(O)C(=O)OCc2c1cc1n(c2=O)Cc2cc3ccccc3nc2-1`, the values for the Potency in [16], in [4] and in assay [5] were 5.01 µM (active), above 46 µM and above 46 µM, respectively. Also, the call in [6] and in assay [21] was inactive. In addition, the Potency entry in [17], in [20], in assay [18] and in assay [19] was “inactive” each time.
